The text below walks through data of PubChem BioAssay (Tox21).

Inconclusive results are not listed. Entries that show only a call come without a potency. Active and inactive are the calls of the source. Unless noted, calls come from the whole dose curve; as a rule, active = well fitted curve in the direction sought with a large enough effect in the repeat runs; inconclusive = weak or mixed curves; inactive = no such curve, though single readings can be large; an effect the other way counts as inactive or inconclusive.

The subject of the first experiment is estrogen-related receptor alpha (ERRalpha) with PGC-1alpha coactivator, human. As to the kind of experiment: qHTS assay to identify small molecule antagonists of the estrogen related receptor signaling pathway with the pleiotropic PPARgamma coactivator (PGC) (AID 1224821; calls by dose curve;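 note: lower luminescence signal means antagonism of PGC/ERR signalling; nearly all actives have a fitted effect of over 50% in size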). To be noted: ERR/PGC reporter cell line, luciferase, antagonist mode; series mostly up to 46.1 µM. A digest of the protocol:
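PGC/ERR reporter cells; 6 h pre-incubation 37 C/5% CO2; pin-tool compound in DMSO, 18 h 37 C; One-Glo added, 30 min RT; luminescence read. qHTS antagonist mode.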
In the case of `CCCCCCC(=O)OC1CC(C)(C)NC(C)(C)C1`, the Potency result was “inactive”. Same read-out and setting: in the case of `O=C(O)c1cc2cc(F)ccc2[nH]1` it was “inactive”; in that of `COCCOc1cc2nc[nH]c(=O)c2cc1OCCOC`, “inactive”.

Test system in a further experiment: not listed separately
Kind of experiment: qHTS assay to identify small molecule antagonists of the estrogen related receptor signaling pathway with the pleiotropic PPARgamma coactivator (PGC) cell viability counter screen (AID 1224822;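 note: viability read after 17.5 h compound exposure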). To be noted: ERR/PGC reporter cell line viability counter screen; series mostly up to 46.1 µM. The gist of the method:
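Fluorescence read-out of CellTiter-Fluor after 30 min at 37 C; PGC/ERR cells, 2,000 per well, had been exposed to DMSO-dissolved compounds for 17.5 h following a 6 h pre-incubation.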
Turning to `c1ccc2c(c1)CCC[C@H]2Nc1nc2ccccc2[nH]1`, the Potency entry is “inactive”.

With `CN1Cc2sccc2C(c2ccc(O)c(O)c2)C1` (stereo unspecified), the Potency entry was “inactive”. Still for that read-out and setting: in the case of `Clc1ccc(N2CCN(Cc3c[nH]c4ncccc34)CC2)cc1` it was “inactive”; in that of `N#C/C(=C\c1ccc(O)c(O)c1)C(=O)c1ccc(O)c(O)c1`, “inactive”; in that of `CC1CN(S(=O)(=O)c2cccc3cnccc23)CCN1` (stereo unspecified), “inactive”. Same read-out and setting: in the case of `CC(C)COC(=O)OCN1C(=O)CN(CCN2CC(=O)N(COC(=O)OCC(C)C)C(=O)C2)CC1=O` it was “inactive”; in that of `O=C1OC(=O)C2C3CCC(O3)C12` (stereo unspecified), “inactive”; in that of `NC(=O)C1=CN(C2OC(COP(=O)(O)OP(=O)(O)OC[C@H]3O[C@@H](n4cnc5c(N)ncnc54)[C@H](OP(=O)(O)O)C3O)C(O)C2O)C=CC1` (stereo partly specified), “inactive”.

Take `CN1CCc2cc(NC(=O)Nc3cccnc3)ccc21`: the Potency entry is “inactive”. The same measure, in the same setting: then `CN(C)C(=O)[C@H](O)[C@H](Cc1ccccc1)NC(=O)c1cc2cc(Cl)ccc2[nH]1`, with “inactive”; and `COc1cc2c(CCNC(C)=O)c[nH]c2cc1Cl`, with “inactive”.

On to `Nc1nc(OCC2CCCCC2)c2[nH]cnc2n1`, for which the Potency result is “inactive”.

As to `O=C(c1ccc2c(c1)OCCO2)N1CCCCC1`, the Potency entry is “inactive”.

Regarding `COC(=O)c1c(C)[nH]c(C)c1C(=O)c1ccccc1Cc1ccccc1`, the Potency entry is “inactive”. Take `CN[C@H](CC(=O)O)C(=O)O`: the Potency entry is “inactive”.

`Cc1cc(NC(=O)Nc2ccc3c(ccn3C)c2)sn1`: the Potency result is “inactive”. Same read-out and setting: in the case of `O=c1[nH]c2cc(C(F)(F)F)ccc2n1-c1cc(C(F)(F)F)ccc1O` it was “inactive”. Consider `O=C(O)CCC/C=C\C[C@@H]1[C@@H](/C=C/[C@H](O)C2Cc3ccccc3C2)[C@@H](F)C[C@@H]1O`, for which the Potency entry is “inactive”. On to `CN(C)CCCC1(c2ccc(F)cc2)OCc2cc(C#N)ccc21` (stereo unspecified), for which the Potency result was “inactive”. Still for that read-out and setting: then `COc1ccc(NC(=O)/C=C/c2ccc(Cl)cc2)cc1`, with “inactive”. Turning to `COC(=O)[C@H](NC(=O)c1cc(-c2ccccc2)nc2ccccc12)c1ccccc1`, the Potency result was “inactive”.

`C[C@](Cc1ccc(O)c(O)c1)(NN)C(=O)O`: the Potency entry is “inactive”. Same read-out and setting: then `Fc1ccc2[nH]c(CN3CCN(c4ccccn4)CC3)cc2c1`, with “inactive”. Same read-out and setting: in the case of `O=C(Nc1ccncc1)c1cc([N+](=O)[O-])ccc1Cl` it was “inactive”; in that of `CC(C)(C)[C@]1(O)CCN2C[C@H]3c4ccccc4CCc4cccc(c43)[C@@H]2C1`, “inactive”; in that of `NCCCCN=C(N)N`, “inactive”. On the same count and under the same terms, in the case of `COc1cc(CNC(=O)CCCCCCC(C)C)ccc1O` it was “inactive”. As for `CCCCCCC(=O)OC1CC(C)(C)NC(C)(C)C1`, the Potency entry is “inactive”.

Turning to `O=C1NC(=O)/C(=C/c2ccc(-c3ccc(F)cc3O)o2)S1`, the Potency entry is “inactive”. Consider `O=C(O)c1cc2cc(F)ccc2[nH]1`, for which the Potency entry was “inactive”. For the compound `COCCOc1cc2nc[nH]c(=O)c2cc1OCCOC`, the Potency entry was “inactive”.

Test system in a further experiment: not listed separately
As to the kind of experiment: qHTS assay to identify small molecule agonists of the estrogen related receptor signaling pathway with the pleiotropic PPARgamma coactivator (PGC) (AID 1224823). The following applies: ERR/PGC reporter cell line, luciferase agonist mode; series mostly up to 46.1 µM. The gist of the method:
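Luminescence readout (One-Glo, 30 min RT) from PGC/ERR cell line treated 18 h at 37 C with pin-tool-delivered DMSO compound solutions; cells plated 6 h before dosing. Quantitative HTS format.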
On the technique in general: In qHTS, concentration-response curves come from the screen itself.
Take `c1ccc2c(c1)CCC[C@H]2Nc1nc2ccccc2[nH]1`: the Potency result was “inactive”. For `CN1Cc2sccc2C(c2ccc(O)c(O)c2)C1` (stereo unspecified), the Potency result is “inactive”. The same measure, in the same setting: then `Clc1ccc(N2CCN(Cc3c[nH]c4ncccc34)CC2)cc1`, with “inactive”.

As for `N#C/C(=C\c1ccc(O)c(O)c1)C(=O)c1ccc(O)c(O)c1`, the Potency entry is “inactive”.

In the case of `CC1CN(S(=O)(=O)c2cccc3cnccc23)CCN1` (stereo unspecified), the Potency entry is “inactive”.

As for `CC(C)COC(=O)OCN1C(=O)CN(CCN2CC(=O)N(COC(=O)OCC(C)C)C(=O)C2)CC1=O`, the Potency entry was “inactive”. The same measure, in the same setting: then `O=C1OC(=O)C2C3CCC(O3)C12` (stereo unspecified), with “inactive”; and `N[C@@H](Cc1ccc(O)c(O)c1)C(=O)O`, with “inactive”. Same read-out and setting: in the case of `CN(C)C(=O)[C@H](O)[C@H](Cc1ccccc1)NC(=O)c1cc2cc(Cl)ccc2[nH]1` it was “inactive”.

For the compound `COc1cc2c(CCNC(C)=O)c[nH]c2cc1Cl`, the Potency entry is “inactive”. The same measure, in the same setting: in the case of `Nc1nc(OCC2CCCCC2)c2[nH]cnc2n1` it was “inactive”; in that of `O=C(c1ccc2c(c1)OCCO2)N1CCCCC1`, “inactive”; in that of `O=C1C(SCCO)=C(SCCO)C(=O)c2ccccc21`, “inactive”.

As to `COC(=O)c1c(C)[nH]c(C)c1C(=O)c1ccccc1Cc1ccccc1`, the Potency entry was “inactive”. On the same count and under the same terms, then `CN[C@H](CC(=O)O)C(=O)O`, with “inactive”. For `O=c1[nH]c2cc(C(F)(F)F)ccc2n1-c1cc(C(F)(F)F)ccc1O`, the Potency result was “inactive”. On the same count and under the same terms, then `O=C(O)CCC/C=C\C[C@@H]1[C@@H](/C=C/[C@H](O)C2Cc3ccccc3C2)[C@@H](F)C[C@@H]1O`, with “inactive”. Still for that read-out and setting: in the case of `CN(C)CCCC1(c2ccc(F)cc2)OCc2cc(C#N)ccc21` (stereo unspecified) it was “inactive”. On the same count and under the same terms, then `COC(=O)[C@H](NC(=O)c1cc(-c2ccccc2)nc2ccccc12)c1ccccc1`, with “inactive”; and `C[C@](Cc1ccc(O)c(O)c1)(NN)C(=O)O`, with “inactive”; and `O=C(c1cc(O)c(O)c([N+](=O)[O-])c1)c1ccccc1F`, with “inactive”. For the compound `Fc1ccc2[nH]c(CN3CCN(c4ccccn4)CC3)cc2c1`, the Potency entry is “inactive”. Still for that read-out and setting: in the case of `O=C(Nc1ccncc1)c1cc([N+](=O)[O-])ccc1Cl` it was “inactive”; in that of `CC(C)(C)[C@]1(O)CCN2C[C@H]3c4ccccc4CCc4cccc(c43)[C@@H]2C1`, “inactive”; in that of `NCCCCN=C(N)N`, “inactive”. The same measure, in the same setting: in the case of `COc1cc(CNC(=O)CCCCCCC(C)C)ccc1O` it was “inactive”; in that of `COc1cc(C(O)C(=O)O)ccc1O` (stereo unspecified), “inactive”; in that of `C[C@H]1CC2C3CCC4=CC(=O)C=C[C@]4(C)[C@@]3(Cl)[C@@H](O)C[C@]2(C)[C@@]1(O)C(=O)CO` (stereo partly specified), “inactive”. On the same count and under the same terms, in the case of `CCCCCCC(=O)OC1CC(C)(C)NC(C)(C)C1` it was “inactive”; in that of `O=C1NC(=O)/C(=C/c2ccc(-c3ccc(F)cc3O)o2)S1`, “inactive”. For `O=C(O)c1cc2cc(F)ccc2[nH]1`, the Potency entry is “inactive”. With `COCCOc1cc2nc[nH]c(=O)c2cc1OCCOC`, the Potency result was “inactive”.
